From PubChem BioAssay come the findings set out here.

The structures appear in SMILES notation. Inconclusive results are not listed. For some assays here: Measured potencies and affinities stand elsewhere. The source made the active and inactive calls.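 Rule for the calls, unless noted: active = compound raises insulin release from rat beta cells at 5 mM glucose, no numeric limit stated; inactive = the rest.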

The nature of assay [1]: stimulators of insulin release from INS-1E, primary screen, cell-based, 5 mM glucose, NPC library (AID 1117329). The note with it: rat INS-1E insulin secretion, at 10 µM, stronger effect = higher value.
Assay [2] in a line: growth inhibition of GSK3B-pretreated HCT116 cells – cell-based, CellTiter-Glo, 0.2 to 20 µM (AID 1117336;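 active = compounds lowering colon cancer cell viability after pretreatment blocking the GSK3B kinase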). Particulars: HCT116 viability after GSK3B inhibitor, at 20 µM, stronger effect = higher value.
Assay [3] is described as follows: inhibition of endothelial tube formation, primary screen, imaging, VEGF stimulated, CD31 staining, tube area, NPC library (AID 1117340;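 active = compound that reduces growth-factor-driven endothelial tube area in a mixed cell culture, no cutoff stated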). The note with it: VEGF-stimulated ADSC/ECFC co-culture, at 10 µM, stronger effect = higher value.
Assay [4] in a line: glucagon-like peptide 1 release enhancers, primary assay, NCI-H716 cell line, NPC library (AID 1117341;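 active = compound raises GLP1 secretion from the human gut endocrine cells, with no numeric limit stated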). Particulars: NCI-H716 cells, at 10 µM, stronger effect = higher value.
A short description of assay [5]: HCT116 colon cancer cell growth inhibition, primary screen, CellTiter-Glo luminescence, NPC library (AID 1117342;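 active = compounds that lower survival of HCT116 colon cancer cells in the luminescence readout, no numeric limit stated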). Particulars: at 20 µM (top of the series). In general terms: Cellular ATP, detected with luciferase, serves as a proxy for viable cell number.
Assay [6] is described as follows: CellTiter-Glo luminescent readout of SW480 viability loss, NPC library primary (AID 1117343;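 active = compounds that lower viability of the colon cancer cells in the luminescence readout, with no numeric limit stated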). The note with it: CellTiter-Glo luminescence; at 20 µM (top of the series).
Assay [7] can be described thus: decreased DLD-1 cellular survival, CellTiter-Glo luminescent readout, NPC compound collection, primary HTS (AID 1117346;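 active = compounds that lower survival of DLD-1 colon cancer cells in the luminescence readout, no cutoff given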). The note with it: DLD-1 viability, CellTiter-Glo luminescence; at 20 µM (top of the series).
In assay [8] the target is 6-phosphogluconate dehydrogenase, decarboxylating (Homo sapiens) (UniProt P52209). Put plainly: 6PGD enzyme inhibitors, primary screen, biochemical, human, recombinant enzyme, NADPH absorbance (AID 1159550;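 active = at least 20% inhibition of 6-phosphogluconate dehydrogenase activity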). The note with it: recombinant 6PGD, NADPH absorbance 341 nm; at 10 µM; stronger effect = higher value.
A short description of assay [9]: differential killing of epithelial or mesenchymal cells, primary screen, imaging, PC-3E GFP, TEM4-18 mCherry, co-culture (AID 1345086;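 active = compounds killing one labelled cell type while sparing the other, by normalised counts and ratio limits, not self-fluorescent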;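 for all read-outs here: cells exposed to compound for 72 h before imaging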;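 for red/green cell ratio (normalised): normalised mesenchymal count divided by normalised epithelial count so high means epithelial killing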). The note with it: imaging cell counts, at 1 µM; for red/green cell ratio (normalised): actives lie on both sides, counts scaled to control wells, 1 = unselective.
Assay [10] can be described thus: growth inhibition of DIPG glioma cells, dose response, cell-based, SU-DIPG-XIII, MIPE5.0, CellTiter-Glo, qHTS (AID 1347064; cut-off not given, nearly all actives have AC50 up to about 23 µM;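 for AC50: cells exposed to compound for 48 hours before the viability read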). Particulars: SU-DIPG-XIII viability, CellTiter-Glo ATP luminescence.
Assay [11] can be described thus: modulation of C. elegans fzo-1 (AID 1259413; call rule not given here;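 note: fzo-1 mutant C. elegans worms in liquid wells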). The note with it: C. elegans fzo-1 modulator screen, mean read-out; stronger effect = higher value.
The target in assay [12] is Calcium-dependent protein kinase 1 (Plasmodium falciparum (isolate 3D7)) (UniProt P62344). Kind of assay: PfCDPK1 kinase inhibitors, biochemical, TCAMS library (AID 1159585; cut-off not given, nearly all actives have IC50 up to about 0.98 µM;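 note: inhibitors leave more ATP so luminescence rises with inhibition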). Particulars: recombinant PfCDPK1, Kinase-Glo ATP depletion luminescence.
In assay [13] the target is Plasmodium falciparum protein kinase 6 (PK6, PF3D7_1337100) (UniProt Q8IDW1). Kind of assay: PfPK6 kinase inhibitors, biochemical, TCAMS library (AID 1159586; call rule not given here). The note with it: recombinant PfPK6, Kinase-Glo ATP depletion luminescence.
Assay [14] deals with Protein kinase 7 (PK7), Plasmodium falciparum 3D7 (PF3D7_0213400) (UniProt Q7YTF7). Put plainly: inhibition of Plasmodium PK7 catalytic activity – biochemical, TCAMS antimalarial set, Kinase-Glo luminescence (AID 1159587; call rule not given here). The note with it: recombinant PfPK7, Kinase-Glo ATP depletion luminescence.
For assay [15], the target named is Calcium-dependent protein kinase 4 (Plasmodium falciparum (isolate 3D7)) (UniProt Q8IBS5). Put plainly: PfCDPK4 kinase inhibitors, biochemical, TCAMS library (AID 1159588; cut-off not given, nearly all actives have IC50 up to about 0.91 µM). Particulars: recombinant PfCDPK4, Kinase-Glo ATP depletion luminescence. (Kinase-Glo reads ATP consumption through a luciferase reaction.)
A short description of assay [16]: growth inhibition of DIPG glioma cells, dose response, cell-based, JHH-DIPG-1, MIPE4.0, CellTiter-Glo, qHTS (AID 1347062; cut-off not given, nearly all actives have AC50 up to about 27 µM). Particulars: JHH-DIPG-1 viability, CellTiter-Glo ATP luminescence.
Assay [17] can be described thus: growth inhibition of DIPG glioma cells, dose response, cell-based, SU-DIPG-IV, MIPE4.0, CellTiter-Glo, qHTS (AID 1347063; cut-off not given, nearly all actives have AC50 up to about 30 µM;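 note: compound exposure lasted 48 hours before the viability readout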). Particulars: SU-DIPG-IV viability, CellTiter-Glo ATP luminescence.
Assay [18] relates to Aerobactin synthetase IucA (Klebsiella pneumoniae). Kind of assay: IucA aerobactin synthetase inhibitors, biochemical, Tocris library, absorbance (AID 1345561; call rule not given here;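 note: 100% = enzyme without compound and 0% = no enzyme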). The note with it: purified IucA enzyme assay, absorbance (OD) read-out; stronger effect = lower value;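 tested at 8 µM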.
Assay [19] can be described thus: growth inhibition of DIPG glioma cells, dose response, cell-based, SU-DIPG-XVII, MIPE5.0, CellTiter-Glo, qHTS (AID 1347060; cut-off not given, nearly all actives have AC50 up to about 26 µM). Particulars: SU-DIPG-XVII viability, CellTiter-Glo ATP luminescence.
Where [20] appears, read: measured here: epithelial PC-3E GFP cell survival.
[21] abbreviates: measured here: mesenchymal TEM4-18 mCherry cell survival.

Chain of 6-phosphogluconate dehydrogenase, decarboxylating (Homo sapiens) (P52209 whole entry, looked up): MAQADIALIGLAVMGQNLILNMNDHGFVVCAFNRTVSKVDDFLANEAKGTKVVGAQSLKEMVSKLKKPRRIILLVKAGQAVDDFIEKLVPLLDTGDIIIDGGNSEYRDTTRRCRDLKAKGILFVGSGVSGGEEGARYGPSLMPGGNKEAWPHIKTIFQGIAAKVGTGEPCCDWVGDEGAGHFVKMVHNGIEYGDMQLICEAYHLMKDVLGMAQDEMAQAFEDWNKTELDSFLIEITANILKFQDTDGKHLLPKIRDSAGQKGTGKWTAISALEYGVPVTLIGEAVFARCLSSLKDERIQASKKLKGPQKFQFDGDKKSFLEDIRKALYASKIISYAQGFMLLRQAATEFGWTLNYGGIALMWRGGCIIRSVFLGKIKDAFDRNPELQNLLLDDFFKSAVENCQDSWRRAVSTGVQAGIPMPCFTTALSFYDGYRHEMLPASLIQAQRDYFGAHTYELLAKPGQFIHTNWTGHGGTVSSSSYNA
Chain of Calcium-dependent protein kinase 1 (Plasmodium falciparum (isolate 3D7)) (P62344 whole entry, looked up): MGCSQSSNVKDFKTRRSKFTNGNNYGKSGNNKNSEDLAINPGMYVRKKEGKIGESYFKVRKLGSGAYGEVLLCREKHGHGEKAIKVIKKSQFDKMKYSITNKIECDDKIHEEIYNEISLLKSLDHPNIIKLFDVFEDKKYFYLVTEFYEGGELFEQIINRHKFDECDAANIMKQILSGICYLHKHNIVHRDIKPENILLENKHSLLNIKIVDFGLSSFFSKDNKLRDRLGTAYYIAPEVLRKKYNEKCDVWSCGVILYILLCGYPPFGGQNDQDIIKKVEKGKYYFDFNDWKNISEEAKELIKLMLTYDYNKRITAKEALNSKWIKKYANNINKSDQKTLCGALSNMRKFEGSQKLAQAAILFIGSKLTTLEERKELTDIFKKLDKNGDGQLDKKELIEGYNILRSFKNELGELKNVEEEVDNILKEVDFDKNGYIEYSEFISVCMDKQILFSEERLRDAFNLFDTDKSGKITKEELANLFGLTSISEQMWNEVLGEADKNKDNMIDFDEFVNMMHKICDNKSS
Chain of Plasmodium falciparum protein kinase 6 (PK6, PF3D7_1337100) (Q8IDW1 1-305): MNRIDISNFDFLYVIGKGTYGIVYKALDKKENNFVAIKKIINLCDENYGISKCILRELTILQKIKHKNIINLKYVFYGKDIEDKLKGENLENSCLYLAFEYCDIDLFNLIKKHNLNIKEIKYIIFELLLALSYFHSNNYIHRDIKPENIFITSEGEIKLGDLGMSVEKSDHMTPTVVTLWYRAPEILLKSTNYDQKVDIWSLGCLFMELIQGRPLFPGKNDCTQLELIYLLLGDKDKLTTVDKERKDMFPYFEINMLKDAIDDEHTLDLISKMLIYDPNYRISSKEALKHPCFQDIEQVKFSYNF
Chain of Protein kinase 7 (PK7), Plasmodium falciparum 3D7 (PF3D7_0213400) (Q7YTF7 1-343): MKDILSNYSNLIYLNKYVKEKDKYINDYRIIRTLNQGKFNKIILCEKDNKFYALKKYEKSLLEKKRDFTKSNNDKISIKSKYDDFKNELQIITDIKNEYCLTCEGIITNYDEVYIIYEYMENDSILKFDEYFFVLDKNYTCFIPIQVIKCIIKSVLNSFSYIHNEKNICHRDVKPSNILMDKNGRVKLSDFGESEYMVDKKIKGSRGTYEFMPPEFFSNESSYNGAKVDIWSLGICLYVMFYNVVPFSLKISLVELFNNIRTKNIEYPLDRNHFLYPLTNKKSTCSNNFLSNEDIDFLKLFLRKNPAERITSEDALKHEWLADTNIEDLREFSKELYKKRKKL
Chain of Calcium-dependent protein kinase 4 (Plasmodium falciparum (isolate 3D7)) (Q8IBS5 whole entry, looked up): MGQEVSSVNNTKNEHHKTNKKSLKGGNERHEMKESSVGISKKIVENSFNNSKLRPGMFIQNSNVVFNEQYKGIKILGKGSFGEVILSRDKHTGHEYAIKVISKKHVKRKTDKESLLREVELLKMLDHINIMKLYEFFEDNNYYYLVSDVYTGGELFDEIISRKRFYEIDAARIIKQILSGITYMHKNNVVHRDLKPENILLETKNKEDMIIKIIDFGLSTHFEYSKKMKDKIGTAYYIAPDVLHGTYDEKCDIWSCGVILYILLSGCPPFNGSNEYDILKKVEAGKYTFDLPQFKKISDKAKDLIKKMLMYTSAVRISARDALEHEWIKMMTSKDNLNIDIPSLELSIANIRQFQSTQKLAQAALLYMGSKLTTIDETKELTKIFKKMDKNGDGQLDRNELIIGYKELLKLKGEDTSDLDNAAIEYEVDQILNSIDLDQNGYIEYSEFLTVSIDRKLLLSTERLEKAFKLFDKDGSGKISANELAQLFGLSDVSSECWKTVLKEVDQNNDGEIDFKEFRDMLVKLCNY

Usually inhibition stands for the drop in the measured response relative to a control, in per cent. On to `Cc1cc(C(C)(C)C)cc(C)c1CC1=NCCN1`, for which the insulin secretion stimulation in [1] is 0.2% (inactive). Besides, in [2], the viability decrease was -61.3% (inactive). In addition, the tube area decrease in [3] was 5.9% (inactive). Moreover, the GLP1 secretion stimulation in assay [4] is 4.3% (inactive). Further, the inhibition of viability in [5] was 18.3% (inactive). Moreover, the results for the viability decrease (inhibition) in [6] and in assay [7] were 2.6% (inactive) and 14.6% (inactive), respectively. Also, in assay [8], the inhibition is -1.59% (inactive). The red/green cell ratio (normalised) in assay [9] was 1.16 (inactive). The results for the normalised cell number in assay [9] (setting [20]) and in assay [9] (setting [21]) were 1.07 and 1.24, respectively. For the same molecule, the molecule was classed as inactive in assay [10].

Consider `COc1cc(C)nc(-n2nc(C)cc2OC)n1`, for which the insulin secretion stimulation in assay [1] was 2.5% (inactive). Also, the viability decrease in assay [2] is -5% (inactive). Also, the tube area decrease in assay [3] is 24.2% (inactive). In assay [4], the GLP1 secretion stimulation was -5.7% (inactive). Further, in [5], the inhibition of viability was -10.1% (inactive). Also, the viability decrease (inhibition) is 1.8% (inactive) in assay [6] and -17.2% (inactive) in assay [7]. In assay [11], the mean signal was 243 (inactive).

For the molecule `CCN(CC)Cc1cc(Nc2ccnc3cc(Cl)ccc23)ccc1O`, in assay [1], the insulin secretion stimulation is 9.6% (inactive). In assay [2], the viability decrease is 82% (active). In assay [3], the tube area decrease is 39.9% (inactive). Moreover, the GLP1 secretion stimulation in assay [4] was -1.3% (inactive). The inhibition of viability in [5] was 83.2% (active). Moreover, the viability decrease (inhibition) in [6] is 87.3% (active); in [7], 44.8% (inactive). In addition, the result in assay [12], in assay [13], in assay [14] and in [15] was inactive.

As a reminder, the AC50 is the concentration at which the activity in the assay is half-maximal. In the case of `CC(=O)N(O)CCCCCNC(=O)CCC(=O)N(O)CCCCCNC(=O)CCC(=O)N(O)CCCCCN`, in [1], the insulin secretion stimulation is 1.8% (inactive). The viability decrease in assay [2] was 56.1% (active). Further, the tube area decrease in [3] is 83% (active). Further, the GLP1 secretion stimulation in assay [4] was -3.6% (inactive). The inhibition of viability in [5] was 75.7% (active). Moreover, the results for the viability decrease (inhibition) in [6] and in assay [7] were 21% (inactive) and 31.5% (inactive), respectively. Further, the inhibition in assay [8] was -4.7% (inactive). For the same molecule, the red/green cell ratio (normalised) in [9] is 1.51 (inactive). The normalised cell number stood at 1.1 in assay [9] (setting [20]) and 1.67 in assay [9] (setting [21]). In [10], the AC50 was 7.42 µM (active).

`Nc1c2c(nc3c1CCC3)CCCC2`: in assay [1], the insulin secretion stimulation is 21.2% (active). Moreover, the viability decrease in assay [2] is -1.35% (inactive). Moreover, the tube area decrease in [3] is 20.5% (inactive). The GLP1 secretion stimulation in [4] was 4.4% (inactive). In addition, the inhibition of viability in [5] was 1% (inactive). Also, the viability decrease (inhibition) is 4.4% (inactive) in assay [6] and -5.95% (inactive) in assay [7]. In [11], the mean signal was 275 (inactive).

Regarding `CC1(C)O[C@H]2CC(=O)OC[C@]23[C@H]2CC[C@@]4(C)[C@H](c5ccoc5)OC(=O)[C@H]5O[C@]54[C@]2(C)C(=O)C[C@@H]13`, the insulin secretion stimulation in assay [1] is 0.05% (inactive). Besides, the viability decrease in assay [2] is 2.7% (inactive). For the same molecule, the tube area decrease in [3] is 16.3% (inactive). The GLP1 secretion stimulation in [4] is 2% (inactive). In addition, the inhibition of viability in assay [5] was -6.9% (inactive). For the same molecule, the viability decrease (inhibition) in assay [6] is -12.1% (inactive); in [7], -9.6% (inactive). In addition, the inhibition in assay [8] was 5.47% (inactive). Also, the molecule was called inactive in assay [16] and in assay [17].

What is called remaining activity is the signal under treatment as a percentage of the control signal. In the case of `C=C[C@@]1(C)CC(=O)[C@]2(O)[C@@]3(C)[C@@H](O)CCC(C)(C)[C@@H]3[C@H](O)[C@H](OC(C)=O)[C@@]2(C)O1`, the insulin secretion stimulation in [1] was 3.6% (inactive). For the same molecule, the viability decrease in assay [2] was -20.2% (inactive). Moreover, in assay [3], the tube area decrease is -41% (inactive). The GLP1 secretion stimulation in assay [4] is 5% (inactive). The inhibition of viability in assay [5] was 17.1% (inactive). The values for the viability decrease (inhibition) in assay [6] and in [7] were 56.2% (active) and -16.6% (inactive), respectively. The inhibition in assay [8] is 14.7% (inactive). Besides, the remaining activity in [18] is 113% (inactive).

For the molecule `NC[C@H](O)c1ccc(O)c(O)c1`, the insulin secretion stimulation in assay [1] was 0.1% (inactive). Further, in assay [2], the viability decrease was 31.8% (inactive). The tube area decrease in assay [3] is -25.8% (inactive). Besides, the GLP1 secretion stimulation in assay [4] is 3.6% (inactive). In addition, the inhibition of viability in assay [5] is 2.5% (inactive). The results for the viability decrease (inhibition) in assay [6] and in [7] were 38.8% (inactive) and 8.6% (inactive), respectively. Moreover, the inhibition in [8] is 7.95% (inactive). The outcome in [19] and in [17] was inactive.
